Screening results (PubChem BioAssay)
SARS PLpro yeast – SARS-CoV PLP inhibition in yeast. hit rate 0.19% among 330,000. AID 485353. Potency, µM (highest dose often 32.9 µM), for inactives: at the top dose activity, positive = growth rescue, hits mostly activators. S. cerevisiae expressing SARS-CoV PLpro, growth rescue; calls by dose curve; further: potency means the concentration at half of the fitted maximal effect; 0% is about no effect; nearly all actives have a fitted effect of over 55% in size
Pf growth 96h – inhibits malaria parasite growth, 96 h; P. falciparum luciferase reporter growth, 96 h; Potency, µM (top dose mostly 28.7 µM), for inactives: at the highest dose activity change, negative = inhibition, most hits filed as inhibitors; hit rate 6.9% among 320,000; AID 504834; further: potency means the concentration at half of the fitted maximal effect; on the % scale 0 is the no-effect control and ±100 the full control effect
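Plates of compound plus infected erythrocytes (2% hematocrit, 0.05% parasitemia final) incubate 96 hours, 37 C, 5% CO2. Detection reagent added; reduced luminescence from the parasites' luciferase reporter flags inhibition.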
NS1 inh – influenza NS1 inhibition; Potency, µM (highest dose often 46.1 µM), without a hit: top-dose activity, positive = more growth; hit rate 0.4% among 270,000; calls by dose curve; further: potency means the concentration at half of the fitted maximal effect; actives are rising curves; nearly all actives have a fitted effect of over 50% in size
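Growth recovery, yeast-based: influenza A NS1 expressed in S. cerevisiae causes slow growth, and suppressors are detected by OD600. The parent strain without NS1 is used as positive control.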
Shiga inhibitor – blocks Shiga toxin action in Vero cells; Vero cells, Shiga toxin protein synthesis inhibition reporter; inhibition, % at 38.7 µM; hit rate 9.2% among 290,000; in the data active means inhibition mostly above about 28%, no sharp cut-off; inactive means mostly below about 43%; further: 0% is about no effect
CHX counter – counter-screen for Shiga toxin inhibitors: cycloheximide protein synthesis inhibition. cell reporter, cycloheximide protein synthesis inhibition counterscreen. max response, %. hit rate 12% among 300,000; in the data active means max response mostly above about 13%, no sharp cut-off; inactive means mostly below about 14%; further: read at 38.3 µM for the half of the compounds with a filed dose; 0% is about no effect
Pf growth 48h – P. falciparum growth inhibition at 48 hours (one generation) | Potency, µM (titrated, usually from 28.7 µM), without a hit: at the highest dose activity change, negative = inhibition, usual class: inhibitors | P. falciparum luciferase growth in erythrocytes, 48 h | hit rate 5.9% among 310,000; further: potency means the concentration at half of the fitted maximal effect; on the % scale 0 is the no-effect control and ±100 the full control effect
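Parasite viability was followed by luminescence of a genomically integrated firefly luciferase. Cultures held 0.1% parasitemia at 2% hematocrit (final), incubated under 5% CO2 at 37 C.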
The depositor's hits bear a star; i = inactive; ? = inconclusive; . = not tested or not shown; + = active, no number; [ ] = remark or other dose. Only some compounds are listed: those with a hit (about 21% of all), similar ones and a draw of the others. Unless noted, the call rests on the fitted dose curve; in most records, active means well fitted inhibition curve with a large enough effect; inconclusive means small, poorly fitted or top-dose-only effect, or another doubt; inactive means no such curve, though single readings can be large or run the other way.

SMILES	SARS PLpro yeast	Pf growth 96h	NS1 inh	Shiga inhibitor	CHX counter	Pf growth 48h
CC1CCC2(CC1)NC(=S)N(c1ccccc1)N2 (configuration not stated)	-16%	-26%	-60%	41	24	.
COc1ccccc1-n1cnnc1SCC(=O)c1c[nH]c2ccccc12	11%	-10%	20%	12	-1	-3%
O=c1[nH]c(/C=C/c2ccccc2Cl)nc2ccccc12	7%	?	-4%	106*	40*	.
CCOC(=O)c1nn(-c2ccc3c(c2)OCO3)cc1O	1%	63%	-19%	108*	43*	100%
Cc1cccc(-c2oc3ccc(-c4ccc5c(c4)OCO5)cc3c2/C=C/c2ccc(N)cc2)c1	8%	?	21%	-5	1	-13%
COc1cccc(-c2cc(C(=O)N/N=C/c3ccco3)c3ccccc3n2)c1	-4%	?	?	67*	26*	?
CNc1nc(-c2ccc([N+](=O)[O-])cc2)cs1	6%	i	0%	53*	32*	138%
Cc1ccc(NC(=O)OCCNC(=O)OC(C)C)cc1	9%	-30%	.	81*	42*	99%
CC(C)CC(CSc1ccc(Br)cc1)N1CCN(CC(C)C)CCC1=O (configuration not stated)	.	.	.	108*	80*	.
C=CCOc1c(CNc2cccc(C(=O)O)c2)cccc1OC	11%	168%	-4%	71*	37*	.
O=C(CSc1nc(-c2ccccc2)cs1)N1CCN(C(=O)c2ccco2)CC1	-2%	.	-9%	13	18*	-15%
Cc1cccc(OCC(=O)O/N=C(\N)Cc2cccs2)c1	0%	41%	1%	-6	-4	-2%
CCCOc1ccccc1C(=O)Nc1ccc(S(=O)(=O)N2CCN(C)CC2)cc1	-3%	-22%	-9%	-18	1	?
COc1cc2ccccc2cc1C(=O)N1CCCC(C(F)(F)F)C1 (configuration not stated)	-2%	0.47µM*	.	.	.	0.52µM*
Cc1ccccc1OCC(=O)NCc1ccccc1	10%	3.7µM*	.	34	19	20%
Cc1c(CN2CCC(CO)(CCOc3ccccc3)CC2)c(=O)n(-c2ccccc2)n1C	0%	?	6%	-10	-2	38%
CN(C(=O)CO/N=C/c1ccc(OC(F)F)cc1)C1CCS(=O)(=O)C1 (configuration not stated)	0%	29%	.	3	2	12%
COc1cc(O)ccc1C(=O)CCc1ccc(O)cc1	-7%	?	18%	16	12*	?
CC(C)(C)NC(=O)C1CCN(S(=O)(=O)c2cccc3nsnc23)CC1	2%	16%	4%	-13	-2	4%
CN(C)CCCNc1oc(-c2ccc(Cl)cc2)nc1C#N	2%	?	1%	27	13	?
COc1cccc(-c2nnc3sc(-c4ccccc4)nn23)c1	-3%	3.3µM*	-9%	23	-4	?
Cc1nc2c(c(=O)c3ccccc3n2C)c(=O)n1-c1ccccc1	-1%	?	1%	24	1	?
COc1ccc(NC(=O)c2c(N)no[n+]2[O-])c(OC)c1	-1%	14%	.	-13	9	32%
CCN(CC)C(=O)c1cccc(-c2ccc(OC)cc2)c1	-13%	.	-39%	49*	25*	?
COCCN1CCN(C(=O)c2cc(COc3ccc(Cl)cc3OC)on2)CC1	5%	19%	-9%	94*	58*	9%
SMILES	SARS PLpro yeast	Pf growth 96h	NS1 inh	Shiga inhibitor	CHX counter	Pf growth 48h
CCOC(=O)/C(=N/O)C1=NC(C)(C)Cc2cc(C)c(C)cc21	0%	-11%	0%	-6	-2	7%
COc1cc(C(CCN2CCCC2)c2c(OC)cc(OC)c3c(-c4ccccc4)cc(=O)oc23)cc(OC)c1OC (configuration not stated)	-2%	1.9µM*	?	-14	-12	2.3µM*
Clc1ccccc1-c1nnc2sc(-c3ccc4c(c3)OCO4)nn12	-2%	-19%	?	40*	19*	12µM*
COc1ccc(NC(=O)C(NC(=O)c2ccc(=O)[nH]c2)c2ccccc2)cc1 (configuration not stated)	3%	?	-2%	-7	12	-6%
COc1ccc(-n2c(=O)c(CCC(=O)NCCc3ccccc3F)nc3ccccc32)cc1	-4%	?	.	.	.	?
CCCSc1nnc(NC(=O)Nc2ccccc2)s1	28%	-98%	-7%	21	19*	48%
CC[C@H](C)[C@@H]1NC(=O)c2cc([N+](=O)[O-])cc(I)c2SC[C@@H](C(N)=O)NC(=O)[C@H](CCCCN)NC1=O	-1%	0%	-6%	-11	-3	25%
COC(=O)C1=C(C)NC(C)=C(C(=O)OC)C1/C=C/c1ccccc1	0%	?	-25%	-4	-3	?
CN(C)c1ccc(NC(=O)Nc2csc3ccccc23)cc1	-1%	5.2µM*	14%	76*	44*	?
C/C(=N/Oc1nc(C)cc(C)n1)c1ccc(Br)cc1	4%	5%	-85%	39	11	.
C=CCn1c(SCc2ccccc2Cl)nnc1-c1sc2nc(C)cc(C)c2c1N	0%	?	4%	2	1	12µM*
C[n+]1cccc(/C=N/NC(=O)CC23CC4CC(CC(C4)C2)C3)c1	-2%	0.59µM*	-31%	-1	1	?
COc1ccccc1CCNC(=O)C(=O)NCC1OCCN1S(=O)(=O)c1ccc([N+](=O)[O-])cc1 (configuration not stated)	1%	?	-1%	-6	12	?
C/C(=N/NC(=O)c1ccoc1C)c1cccc(NC(=O)C(F)(F)F)c1	0%	58%	-3%	104*	59*	71%
CCOc1ccc(C(=O)NC(Cc2ccccc2)C(=O)OC)cc1 (configuration not stated)	-9%	128%	-26%	73*	41*	163%
CC(=O)NCC1CCN(C(=O)C2CCC(=O)N(CCc3cccc(F)c3)C2)CC1 (configuration not stated)	-1%	13µM*	-5%	-6	-4	25%
CC1CCN(c2nc(/C=C/c3ccccc3)nc3ccccc23)CC1	-86%	0%	-27%	13	9	?
Cc1ccc(S(=O)(=O)N2CCN(C(=O)c3ccccc3)C2)cc1[N+](=O)[O-]	0%	-54%[1.15 µM]	.	8	2	-3%
COc1ccc(C(=O)Nc2nnc(S(=O)(=O)N3CCOCC3)s2)cc1	1%	23%	-5%	-5	-8	-11%
CC(OC(=O)c1ccc2c(c1)OCO2)C(=O)NC1CCCCC1C (configuration not stated)	4%	5%	.	.	.	-7%
O=c1cc(-c2ccc([N+](=O)[O-])cc2)c2ccc(O)cc2o1	-1%	-25%	.	24	3	71%
O=C(COC(=O)c1ccccc1Br)NC1CCCC1	0%	32%	-2%	59*	39*	52%
O=c1cc(Cl)c(-c2ccccc2)nn1Cc1ccc(Cl)cc1	-4%	0%	-14%	-7	-7	?
